# Inconclusive results are not listed. Calls of active or inactive are those of the source. The call rests on the fitted dose curve; in most records, active means well fitted inhibition curve with a large enough effect; inconclusive means small, poorly fitted or top-dose-only effect; inactive means flat fitted curve, though single readings scatter.
# Test system: CRL-7250
# Experiment: qHTS assay to identify novel small-molecules to repurpose for Merkel cell carcinoma treatment (AID 1296009); further: nearly all actives have a fitted effect of over 60% in size
# Conditions: MCC and control cell lines, CellTiter-Glo viability, 72 h; series mostly up to 92 µM; activity change, negative = cytotoxicity: at the top concentration
# Outline: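 CellTiter-Glo luminescence after 72 hr compound exposure at 37 degree celsius gave cell viability. Libraries NPC and MIPE were run as 8- and 11-point dose responses; RLUs normalized to DMSO (negative) and no-cell (cytotoxicity) controls.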
row,Compound,outcome
1,O=C(NCC1(N2CCN(c3ccccc3)CC2)CCOCC1)c1cccnc1Sc1ccccc1,inactive
2,O=S(=O)(NC1CCC(c2cc(F)ccc2F)(S(=O)(=O)c2ccc(Cl)cc2)CC1)C(F)(F)F (stereo not given),inactive
3,COc1cc(O)cc(C)c1C(=O)OC1C(CO)OC(n2ccc(=O)[nH]c2=O)C1OC(C)=O (stereo not given),inactive [at 17.4 µM]
4,CC(=O)O[C@@H]1C(=O)C(C)=C(CCC(C)CC(=O)O)[C@@]2(C)CCCC(C)(C)C12 (stereo not given in full),inactive
5,FC(F)(F)c1cc(C(F)(F)F)c2ccc3nc(-c4nnco4)cn3c2n1,inactive
6,CN1C(=O)c2ccccc2-n2c(nc3ccccc3c2=O)/C1=C/c1ccccc1,inactive
7,COc1ccccc1N1CCN(CC(C(=O)NC(C)(C)C)c2ccccc2)CC1 (stereo not given),inactive
8,CCC(C)/C=C(C)/C=C/C1=CC2=C(Cl)C(=O)C(C)(OC(C)=O)C(=O)C2=CN1CCCC(=O)O (stereo not given),inactive [at 17.4 µM]
9,CC(CC12CCCN1C(=O)C1CCCN1C2=O)OC(N)=O (stereo not given),inactive
10,COc1cc(O)c2c(c1)C1(OC2=O)C(C)=CC(=O)C1O (stereo not given),inactive
11,CC(C)=CCC[C@](C)(O[C@@H]1O[C@H](CO[C@@H]2OC[C@@H](O)[C@H](O)[C@H]2O)[C@@H](O)[C@H](O)[C@H]1O)[C@H]1CC[C@]2(C)[C@@H]1[C@H](O)C[C@@H]1[C@@]3(C)CC[C@H](O[C@@H]4O[C@H](CO)[C@@H](O)[C@H](O)[C@H]4O[C@@H]4O[C@H](CO)[C@@H](O)[C@H](O)[C@H]4O)C(C)(C)[C@@H]3CC[C@]12C,inactive [at 17.4 µM]
12,N[C@@]1(C(=O)O)CC[C@H]2[C@H](C(=O)O)[C@H]21,inactive
13,C/C=C/CCC1Cc2cc(O)c(CCCC)c(O)c2C(=O)O1 (stereo not given),inactive
14,COc1cc(OC)cc(C(=O)Nc2ccc(Cl)c(-c3nc4ccc(N(C)C)cc4[nH]3)c2)c1,inactive
15,C/C=C/C=C/C(O)=C1/C(=O)[C@]2(C)C(=O)[C@@](C)(O)[C@H]1[C@H]([C@@]1(C)OC(=O)C(C)=C1O)[C@H]2C(=O)CC/C=C/C,inactive [at 17.4 µM]
16,CC(=O)C=C=C1C(C)(C)CC(O[C@@H]2O[C@H](CO)[C@@H](O)[C@H](O)[C@H]2O)CC1(C)O (stereo not given in full),inactive
17,COC(=O)/C=C/C=C/C(=O)OC1C=C2COC(=O)C2(O)C2(C)CCCC(C)(C)C12 (stereo not given),inactive [at 17.4 µM]
18,COC(=O)C1=CO[C@@H](O[C@@H]2O[C@H](CO)[C@@H](O)[C@H](O)[C@H]2O)[C@@H]2[C@@H](CO)[C@@H](O)C(O)[C@H]12 (stereo not given in full),inactive [at 17.4 µM]
19,CCn1c(=O)n([C@H]2CCCN(c3nccc(-c4cc5ccccc5o4)n3)C2)c2ccccc21,inactive
20,Cc1ccnn1-c1ccc(C(=O)N2CCN(S(=O)(=O)c3ccc(Cl)c(C(F)(F)F)c3)CC2)cc1,inactive

row,Compound,outcome
1,NCc1c[nH]c(=S)n1[C@@H]1CCc2c(F)cc(F)cc2C1,inactive
2,O=C(/C=C/c1ccccc1)OCC1=CC[C@@H]2C(C(=O)O)=CO[C@@H](O[C@@H]3O[C@H](CO)[C@@H](O)[C@H](O)[C@H]3O)[C@H]12,inactive [at 17.4 µM]
3,O=C(/C=C/c1ccccc1)O[C@@H]1[C@@H](CO)O[C@@](CO)(O[C@H]2O[C@H](CO)[C@@H](O)[C@H](O)[C@H]2O)[C@H]1O,inactive [at 17.4 µM]
4,COC(=O)c1cc(CN2CCN(C(=N)N)CC2)cc(C(=O)N2CCN(C(=O)c3ccc(C(=N)N)cc3)CC2)c1,inactive
5,O=C(Cn1c2ccccc2c2nc3n(c(=O)c21)CCS3)N1CCCC1,inactive
6,CC(=O)c1[nH]cc(CCC(=O)O)c1CC(=O)O,inactive
7,CC(C)[C@@H]1C(=O)N(S(C)(=O)=O)[C@@H]2CCN(C(=O)/C=C/CN3CCCCC3)[C@H]21,inactive
8,COc1cc(C)c(C(=O)O[C@@H]2[C@H](O)[C@@H](CO)O[C@H]2n2ccc(=O)[nH]c2=O)c(OC)c1,inactive [at 17.4 µM]
9,O=C(O)/C=C/c1ccc(O[C@@H]2O[C@H](CO)[C@@H](O)[C@H](O)[C@H]2O)cc1,inactive
10,COc1ccc(C2=CC(=O)OC2Cc2ccc(O)cc2)c(O)c1 (stereo not given),inactive
11,CC(C)C1(O[C@@H]2O[C@H](CO)[C@@H](O)[C@H](O)[C@H]2O)CC=C(CO)CC1 (stereo not given in full),inactive
12,CC1=CC2/C=C(\C)CCC(O)C(=O)C(O)CC(=O)C23C(=O)NC(CC(C)C)C3C1C (stereo not given),inactive [at 17.4 µM]
13,CO[C@@H](Cc1ccc(OCCc2nc(-c3ccccc3)oc2C)c2ccsc12)C(=O)O,inactive
14,C=C(C)[C@@H]1CC[C@]2(C(=O)O)CC[C@]3(C)C(CCC4[C@]5(C)C(CC[C@]43C)C(C)(C)[C@@H](O)[C@@H]5C(=O)O)C12 (stereo not given in full),inactive [at 17.4 µM]
15,CC1(CO)CC(O)C2(C)CCC3(C)C(=CCC4C5(C=O)CCC(OC6OC(C(=O)O)C(O)C(O)C6OC6OC(C(=O)O)C(O)C(O)C6O)C(C)(C)C5CCC43C)C2C1 (stereo not given),inactive [at 9.27 µM]
16,COc1c(OC2OC(CO)C(O)C(O)C2O)ccc(O)c1C(=O)OCc1ccccc1O[C@@H]1O[C@H](CO)[C@@H](O)[C@H](O)[C@H]1O (stereo not given in full),inactive [at 17.4 µM]
17,COc1ccc(CNCc2cccc3ccccc23)cc1,inactive
18,CC(/C=C/[C@]1(O)[C@@]2(C)CO[C@@]1(C)C[C@@H](O)C2)=C\C(=O)O[C@@H]1O[C@H](CO)[C@@H](O)[C@H](O)[C@H]1O,inactive [at 17.4 µM]
19,C=C1C(=O)O[C@@H]2C[C@H](C)[C@@]3(O)C=C(C(C)=O)[C@]4(CC3C[C@H]12)C(=O)O[C@H]1C[C@@H](C)C(CCC(C)=O)=CC[C@H]14 (stereo not given in full),inactive [at 17.4 µM]
20,COc1ccc(CCN(C)CCCOc2nsc(-c3ccccc3)n2)cc1OC,inactive
